The record followed here is publication PMC8384837, “Expanding the binding specificity for RNA recognition by a PUF domain”.

The assay addresses PUM1 PUF domain R4-PFG (Homo sapiens, UniProt Q14671 828-1176, N971P;H972F;Q975G). Briefly: yeast three-hybrid, YBZ-1, SC-Leu-His + 0.5 mM 3-AT, 4 days. As to conditions: tags: N-Gal4 AD-HA kept; label: inside an RPR1-promoter hybrid RNA with tandem MS2 sites; ssRNA. In short, it runs like this: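 Pumilio-1 PUF domain libraries, randomized at the three base-contacting residues of each repeat, were co-expressed with matching RNA elements from a centromeric plasmid in strain YBZ-1, which carries a LexA–MS2 coat fusion and a HIS3 reporter. Transformants grew for four days on SC-Leu (input) or on SC-Leu-His + 0.5 mM 3-AT (selection), and the repeat regions were PCR-amplified and Illumina-sequenced. The interaction score is the log change in variant frequency from input to selection. That logarithm is base 2, with a pseudocount of 1 where a variant was absent.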
Consider “GGCUAGAACUAGUGGAUCCCCCGGCGCCCGGCGGCUCGAGCCCGGGUAAGUGUAAAUAGUCUGCAUGCCGCCGGGCGCCAUGCCUGCAGGUCGACUCUAGAAAACAUG”, for which the binding signal is 6.55 log2 enrichment (interaction score).

In the case of “GGCUAGAACUAGUGGAUCCCCCGGCGCCCGGCGGCUCGAGCCCGGGUAAGUGUACAUAGUCUGCAUGCCGCCGGGCGCCAUGCCUGCAGGUCGACUCUAGAAAACAUG”, the binding signal was 6.74 log2 enrichment (interaction score).

For “GGCUAGAACUAGUGGAUCCCCCGGCGCCCGGCGGCUCGAGCCCGGGUAAGUGUAUAUAGUCUGCAUGCCGCCGGGCGCCAUGCCUGCAGGUCGACUCUAGAAAACAUG”, the binding signal is 7.12 log2 enrichment (interaction score).
